# Data: article PMC7862700, “An all-to-all approach to the identification of sequence-specific readers for epigenetic DNA modifications on cytosine”
# Legend:
# Assay in all cases: DAPPL (digital affinity profiling via proximity ligation, sequencing); 10 mM Tris-HCl pH 7.5, 50 mM NaCl, 1 mM DTT, 4% glycerol, room temperature, 30 min; GST-TFs on glutathione beads, 16-mer random dsDNA library, 0.1% formaldehyde crosslink after washing; high values mean tight binding
# FEV = target: T1, FEV (Homo sapiens, UniProt Q99581 1-238); conditions: protein: recombinant; tags: N-terminal GST; dsDNA, one strand shown
# T1 sequence: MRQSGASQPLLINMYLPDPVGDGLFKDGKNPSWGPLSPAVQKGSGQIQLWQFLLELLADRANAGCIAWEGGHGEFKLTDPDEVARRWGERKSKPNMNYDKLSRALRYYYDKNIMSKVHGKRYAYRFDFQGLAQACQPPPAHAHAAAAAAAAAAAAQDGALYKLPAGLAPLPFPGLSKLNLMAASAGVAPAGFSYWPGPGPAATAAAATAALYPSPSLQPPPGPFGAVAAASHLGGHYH
# How it was run: (§1)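 The binding signal reported is, for every hexamer, its read frequency for a factor over its read frequency for the tag-only sample. Reads came from pools of yeast-expressed, GST-fused human transcription factors on glutathione beads, barcoded with DNA and mixed with that sample, which were incubated with 200 nmole of a random double-stranded 16-mer DNA library in Tris/NaCl/DTT/glycerol buffer at room temperature for 30 min. After washing, the pools were crosslinked with 0.1% formaldehyde, proximity-ligated with BsaI/T4 ligase for 1 h at 37 °C, PCR-amplified and sequenced on an Illumina NextSeq500.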
# ETV5 = ETV5 (Homo sapiens, UniProt P41161 1-510); conditions: protein: recombinant; tags: N-terminal GST; dsDNA, one strand shown
# How it was run: as §1
# HSF1 = HSF1 (Homo sapiens, UniProt Q00613 1-529); conditions: protein: recombinant; tags: N-terminal GST; chain copies: 3; dsDNA, one strand shown
# How it was run: as §1
# SPIC = target: T2, SPIC (Homo sapiens, UniProt Q8N5J4 1-248); conditions: protein: recombinant; tags: N-terminal GST; dsDNA, one strand shown
# T2 sequence: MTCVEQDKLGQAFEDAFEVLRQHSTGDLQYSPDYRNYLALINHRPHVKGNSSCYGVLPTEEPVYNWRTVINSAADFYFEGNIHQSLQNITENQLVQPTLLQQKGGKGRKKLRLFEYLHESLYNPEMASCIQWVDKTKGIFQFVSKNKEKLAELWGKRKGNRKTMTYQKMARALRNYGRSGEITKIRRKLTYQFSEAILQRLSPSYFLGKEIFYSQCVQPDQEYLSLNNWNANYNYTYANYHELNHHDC
# How it was run: as §1
# ELF4 = ELF4 (Homo sapiens, UniProt Q99607 1-663); conditions: protein: recombinant; tags: N-terminal GST; dsDNA, one strand shown
# How it was run: as §1
# ELK4 = target: T3, ELK4 (Homo sapiens, UniProt P28324-2 1-405); conditions: protein: recombinant; tags: N-terminal GST; dsDNA, one strand shown
# T3 sequence: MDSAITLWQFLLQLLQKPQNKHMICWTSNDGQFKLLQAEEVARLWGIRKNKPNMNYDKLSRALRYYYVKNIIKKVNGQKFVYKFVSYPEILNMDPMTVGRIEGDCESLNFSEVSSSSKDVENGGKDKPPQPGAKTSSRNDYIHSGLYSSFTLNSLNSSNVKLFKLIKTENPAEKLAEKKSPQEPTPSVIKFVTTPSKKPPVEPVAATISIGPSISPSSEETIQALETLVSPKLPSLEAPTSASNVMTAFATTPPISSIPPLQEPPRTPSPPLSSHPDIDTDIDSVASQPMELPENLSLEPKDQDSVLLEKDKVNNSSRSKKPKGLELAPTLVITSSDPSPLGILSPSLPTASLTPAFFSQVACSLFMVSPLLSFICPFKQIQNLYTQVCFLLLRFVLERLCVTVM
# How it was run: as §1
# ETV2 = target: T4, ETV2 (Homo sapiens, UniProt O00321 1-342); conditions: protein: recombinant; tags: N-terminal GST; dsDNA, one strand shown
# T4 sequence: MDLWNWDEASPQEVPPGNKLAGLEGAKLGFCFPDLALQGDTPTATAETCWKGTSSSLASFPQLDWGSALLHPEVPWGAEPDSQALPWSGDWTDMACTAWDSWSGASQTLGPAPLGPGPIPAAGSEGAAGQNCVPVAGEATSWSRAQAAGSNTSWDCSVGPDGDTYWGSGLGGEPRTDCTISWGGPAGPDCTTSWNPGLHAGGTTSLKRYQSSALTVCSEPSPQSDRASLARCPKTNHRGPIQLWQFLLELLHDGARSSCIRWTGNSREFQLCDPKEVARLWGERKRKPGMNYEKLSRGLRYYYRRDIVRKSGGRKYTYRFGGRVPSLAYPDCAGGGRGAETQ
# How it was run: as §1
# ELF3 = target: T5, ELF3 (Homo sapiens, UniProt P78545 1-371); conditions: protein: recombinant; tags: N-terminal GST; dsDNA, one strand shown
# T5 sequence: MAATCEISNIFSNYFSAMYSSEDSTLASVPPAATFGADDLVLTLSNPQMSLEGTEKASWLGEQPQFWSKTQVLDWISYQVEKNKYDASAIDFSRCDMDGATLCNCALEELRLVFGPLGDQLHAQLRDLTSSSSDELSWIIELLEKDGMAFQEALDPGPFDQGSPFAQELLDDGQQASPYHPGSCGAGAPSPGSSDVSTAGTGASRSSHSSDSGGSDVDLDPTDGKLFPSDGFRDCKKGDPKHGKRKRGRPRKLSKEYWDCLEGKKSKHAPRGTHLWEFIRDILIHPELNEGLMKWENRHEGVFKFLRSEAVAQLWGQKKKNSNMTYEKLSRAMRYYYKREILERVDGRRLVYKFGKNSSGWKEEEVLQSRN
# How it was run: as §1
# CRX = CRX (Homo sapiens, UniProt O43186 1-299); conditions: protein: recombinant; tags: N-terminal GST; dsDNA, one strand shown
# How it was run: as §1
# ETV1 = ETV1 (Homo sapiens, UniProt P50549 1-477); conditions: protein: recombinant; tags: N-terminal GST; dsDNA, one strand shown
# How it was run: as §1
# ERF = target: T6, ERF (Homo sapiens, UniProt P50548 1-548); conditions: protein: recombinant; tags: N-terminal GST; dsDNA, one strand shown
# T6 sequence: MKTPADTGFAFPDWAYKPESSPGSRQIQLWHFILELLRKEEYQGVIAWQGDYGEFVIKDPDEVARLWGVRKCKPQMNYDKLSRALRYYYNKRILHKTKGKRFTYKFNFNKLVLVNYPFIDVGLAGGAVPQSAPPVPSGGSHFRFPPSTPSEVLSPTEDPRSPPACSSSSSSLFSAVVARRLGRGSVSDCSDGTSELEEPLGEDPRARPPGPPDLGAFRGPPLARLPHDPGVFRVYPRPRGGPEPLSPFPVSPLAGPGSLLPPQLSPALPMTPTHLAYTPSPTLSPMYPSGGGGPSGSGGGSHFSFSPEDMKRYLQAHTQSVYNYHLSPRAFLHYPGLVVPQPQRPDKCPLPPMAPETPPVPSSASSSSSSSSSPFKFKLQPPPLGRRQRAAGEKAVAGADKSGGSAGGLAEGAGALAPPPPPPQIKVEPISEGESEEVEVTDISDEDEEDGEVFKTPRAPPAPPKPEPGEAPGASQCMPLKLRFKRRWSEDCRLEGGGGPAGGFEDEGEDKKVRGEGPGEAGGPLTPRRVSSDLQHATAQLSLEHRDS
# How it was run: as §1
# ETV3L = target: T7, ETV3L (Homo sapiens, UniProt Q6ZN32 1-361); conditions: protein: recombinant; tags: N-terminal GST; dsDNA, one strand shown
# T7 sequence: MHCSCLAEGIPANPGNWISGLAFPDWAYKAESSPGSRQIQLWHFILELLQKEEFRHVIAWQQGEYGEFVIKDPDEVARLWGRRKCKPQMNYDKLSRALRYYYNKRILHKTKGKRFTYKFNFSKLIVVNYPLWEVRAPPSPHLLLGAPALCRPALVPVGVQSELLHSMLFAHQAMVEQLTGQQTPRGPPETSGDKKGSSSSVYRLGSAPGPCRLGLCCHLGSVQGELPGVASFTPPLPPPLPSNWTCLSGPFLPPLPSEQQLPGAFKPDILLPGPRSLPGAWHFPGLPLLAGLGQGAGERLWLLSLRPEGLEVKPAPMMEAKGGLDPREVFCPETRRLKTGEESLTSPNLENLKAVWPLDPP
# How it was run: as §1
# ETS2 = target: T8, ETS2 (Homo sapiens, UniProt P15036 1-469); conditions: protein: recombinant; tags: N-terminal GST; dsDNA, one strand shown
# T8 sequence: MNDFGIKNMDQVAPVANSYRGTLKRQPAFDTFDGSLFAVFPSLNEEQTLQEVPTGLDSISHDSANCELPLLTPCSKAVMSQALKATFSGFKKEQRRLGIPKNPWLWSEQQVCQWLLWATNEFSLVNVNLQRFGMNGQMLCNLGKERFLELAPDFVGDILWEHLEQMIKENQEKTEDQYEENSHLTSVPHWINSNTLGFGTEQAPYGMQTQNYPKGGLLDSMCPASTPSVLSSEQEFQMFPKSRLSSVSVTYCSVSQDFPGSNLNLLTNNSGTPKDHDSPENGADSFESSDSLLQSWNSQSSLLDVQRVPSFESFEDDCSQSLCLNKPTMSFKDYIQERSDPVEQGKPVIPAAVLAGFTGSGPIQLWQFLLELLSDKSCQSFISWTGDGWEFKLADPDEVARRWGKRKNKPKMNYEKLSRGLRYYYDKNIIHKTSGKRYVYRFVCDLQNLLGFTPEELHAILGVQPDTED
# How it was run: as §1
# SPDEF = target: T9, SPDEF (Homo sapiens, UniProt O95238 1-335); conditions: protein: recombinant; tags: N-terminal GST; dsDNA, one strand shown
# T9 sequence: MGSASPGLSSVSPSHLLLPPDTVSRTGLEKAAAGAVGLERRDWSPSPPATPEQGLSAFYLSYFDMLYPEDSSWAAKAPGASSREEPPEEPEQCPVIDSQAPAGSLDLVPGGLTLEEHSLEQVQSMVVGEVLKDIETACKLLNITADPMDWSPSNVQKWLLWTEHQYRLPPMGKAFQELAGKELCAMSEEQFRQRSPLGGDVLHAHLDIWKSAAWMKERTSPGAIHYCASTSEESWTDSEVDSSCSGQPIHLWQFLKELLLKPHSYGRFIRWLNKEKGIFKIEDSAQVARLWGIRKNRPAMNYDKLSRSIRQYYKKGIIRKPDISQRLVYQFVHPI
# How it was run: as §1
# ETV7 = target: T10, ETV7 (Homo sapiens, UniProt Q9Y603 1-341); conditions: protein: recombinant; tags: N-terminal GST; dsDNA, one strand shown
# T10 sequence: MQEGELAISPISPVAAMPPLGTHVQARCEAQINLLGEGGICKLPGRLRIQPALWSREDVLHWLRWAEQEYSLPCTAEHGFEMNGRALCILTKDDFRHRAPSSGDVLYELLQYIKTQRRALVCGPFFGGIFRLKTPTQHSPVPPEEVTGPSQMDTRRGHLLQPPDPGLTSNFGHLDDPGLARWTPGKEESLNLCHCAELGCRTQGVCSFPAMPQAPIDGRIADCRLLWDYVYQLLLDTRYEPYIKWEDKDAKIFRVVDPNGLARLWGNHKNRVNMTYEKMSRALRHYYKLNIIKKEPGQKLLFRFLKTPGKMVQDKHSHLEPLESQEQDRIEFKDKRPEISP
# How it was run: as §1
# ELF5 = target: T11, ELF5 (Homo sapiens, UniProt Q9UKW6-2 1-255); conditions: protein: recombinant; tags: N-terminal GST; dsDNA, one strand shown
# T11 sequence: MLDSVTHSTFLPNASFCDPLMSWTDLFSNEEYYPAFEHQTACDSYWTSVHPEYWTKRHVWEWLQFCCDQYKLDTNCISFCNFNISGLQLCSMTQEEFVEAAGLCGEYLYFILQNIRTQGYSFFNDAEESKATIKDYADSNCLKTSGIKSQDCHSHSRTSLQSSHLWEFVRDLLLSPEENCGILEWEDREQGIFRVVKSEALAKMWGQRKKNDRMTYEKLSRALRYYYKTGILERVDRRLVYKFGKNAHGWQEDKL
# How it was run: as §1
# ETV3 = target: T12, ETV3 (Homo sapiens, UniProt P41162-2 1-143); conditions: protein: recombinant; tags: N-terminal GST; dsDNA, one strand shown
# T12 sequence: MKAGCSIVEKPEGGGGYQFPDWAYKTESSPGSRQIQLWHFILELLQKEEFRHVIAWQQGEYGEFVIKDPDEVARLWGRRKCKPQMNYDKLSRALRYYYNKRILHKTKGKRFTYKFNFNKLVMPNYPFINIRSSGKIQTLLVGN
# How it was run: as §1
# ETV6 = ETV6 (Homo sapiens, UniProt P41212 1-452); conditions: protein: recombinant; tags: N-terminal GST; dsDNA, one strand shown
# How it was run: as §1
# CRX, sequence (O43186 whole entry): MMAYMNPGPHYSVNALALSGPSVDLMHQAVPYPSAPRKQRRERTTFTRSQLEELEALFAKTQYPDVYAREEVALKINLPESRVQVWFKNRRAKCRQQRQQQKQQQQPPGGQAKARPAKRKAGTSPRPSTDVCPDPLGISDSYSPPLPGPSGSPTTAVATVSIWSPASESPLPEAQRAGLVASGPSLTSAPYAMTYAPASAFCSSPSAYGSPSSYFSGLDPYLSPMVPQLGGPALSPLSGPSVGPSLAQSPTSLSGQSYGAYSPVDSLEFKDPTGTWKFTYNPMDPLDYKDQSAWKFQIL
# ETV1, sequence (P50549 whole entry): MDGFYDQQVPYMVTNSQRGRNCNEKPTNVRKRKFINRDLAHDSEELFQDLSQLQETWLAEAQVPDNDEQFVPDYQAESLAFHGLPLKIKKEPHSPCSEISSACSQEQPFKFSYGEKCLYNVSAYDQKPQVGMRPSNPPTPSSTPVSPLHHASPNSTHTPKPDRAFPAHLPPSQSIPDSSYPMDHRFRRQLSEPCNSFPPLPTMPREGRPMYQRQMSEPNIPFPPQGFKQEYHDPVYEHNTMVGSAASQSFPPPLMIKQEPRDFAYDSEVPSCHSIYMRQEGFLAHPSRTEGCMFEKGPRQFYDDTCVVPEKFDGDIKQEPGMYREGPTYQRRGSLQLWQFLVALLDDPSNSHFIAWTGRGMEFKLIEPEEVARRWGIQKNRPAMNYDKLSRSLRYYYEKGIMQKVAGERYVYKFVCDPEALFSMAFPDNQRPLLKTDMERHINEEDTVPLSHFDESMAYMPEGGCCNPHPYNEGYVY
# ETV5, sequence (P41161 whole entry): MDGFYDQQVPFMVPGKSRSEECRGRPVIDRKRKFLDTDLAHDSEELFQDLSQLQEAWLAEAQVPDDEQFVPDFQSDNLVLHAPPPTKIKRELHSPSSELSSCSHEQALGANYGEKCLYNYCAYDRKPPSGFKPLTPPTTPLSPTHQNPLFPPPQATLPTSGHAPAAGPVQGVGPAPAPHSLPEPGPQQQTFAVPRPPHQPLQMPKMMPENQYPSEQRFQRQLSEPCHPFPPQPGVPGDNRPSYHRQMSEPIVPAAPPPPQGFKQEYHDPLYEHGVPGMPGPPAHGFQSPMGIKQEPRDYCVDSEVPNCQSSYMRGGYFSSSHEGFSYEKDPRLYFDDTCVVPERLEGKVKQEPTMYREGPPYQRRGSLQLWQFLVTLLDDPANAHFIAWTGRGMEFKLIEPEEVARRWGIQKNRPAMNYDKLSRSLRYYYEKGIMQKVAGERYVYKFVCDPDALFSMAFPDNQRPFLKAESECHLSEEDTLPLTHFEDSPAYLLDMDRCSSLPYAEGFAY
# HSF1, sequence (Q00613 whole entry): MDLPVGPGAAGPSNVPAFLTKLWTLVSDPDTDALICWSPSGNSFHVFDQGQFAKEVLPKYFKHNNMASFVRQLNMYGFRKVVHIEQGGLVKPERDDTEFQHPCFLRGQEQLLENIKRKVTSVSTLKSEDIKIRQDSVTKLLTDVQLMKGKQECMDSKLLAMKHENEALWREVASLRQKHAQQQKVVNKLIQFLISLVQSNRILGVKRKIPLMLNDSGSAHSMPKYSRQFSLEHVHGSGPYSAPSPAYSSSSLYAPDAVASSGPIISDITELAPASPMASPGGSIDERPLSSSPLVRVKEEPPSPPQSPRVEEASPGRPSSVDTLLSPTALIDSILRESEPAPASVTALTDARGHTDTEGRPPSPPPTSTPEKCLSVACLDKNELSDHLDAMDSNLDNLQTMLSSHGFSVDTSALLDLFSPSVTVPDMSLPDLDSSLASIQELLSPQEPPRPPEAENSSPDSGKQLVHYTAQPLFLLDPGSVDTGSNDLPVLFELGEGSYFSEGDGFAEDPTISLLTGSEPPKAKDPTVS
# ETV6, sequence (P41212 whole entry): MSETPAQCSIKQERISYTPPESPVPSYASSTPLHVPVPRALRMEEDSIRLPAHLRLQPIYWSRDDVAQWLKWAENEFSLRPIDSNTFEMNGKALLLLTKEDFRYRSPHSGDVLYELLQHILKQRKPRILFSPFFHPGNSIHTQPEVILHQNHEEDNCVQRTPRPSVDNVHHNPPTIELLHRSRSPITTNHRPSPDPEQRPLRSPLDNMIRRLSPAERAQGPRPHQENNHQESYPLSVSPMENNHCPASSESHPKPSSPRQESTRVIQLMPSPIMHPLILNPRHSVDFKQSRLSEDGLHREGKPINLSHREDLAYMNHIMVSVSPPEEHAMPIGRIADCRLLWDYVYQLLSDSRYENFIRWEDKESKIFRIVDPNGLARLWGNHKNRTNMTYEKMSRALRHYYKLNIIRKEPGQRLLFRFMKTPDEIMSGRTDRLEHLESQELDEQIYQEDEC
# ELF4, sequence (Q99607 whole entry): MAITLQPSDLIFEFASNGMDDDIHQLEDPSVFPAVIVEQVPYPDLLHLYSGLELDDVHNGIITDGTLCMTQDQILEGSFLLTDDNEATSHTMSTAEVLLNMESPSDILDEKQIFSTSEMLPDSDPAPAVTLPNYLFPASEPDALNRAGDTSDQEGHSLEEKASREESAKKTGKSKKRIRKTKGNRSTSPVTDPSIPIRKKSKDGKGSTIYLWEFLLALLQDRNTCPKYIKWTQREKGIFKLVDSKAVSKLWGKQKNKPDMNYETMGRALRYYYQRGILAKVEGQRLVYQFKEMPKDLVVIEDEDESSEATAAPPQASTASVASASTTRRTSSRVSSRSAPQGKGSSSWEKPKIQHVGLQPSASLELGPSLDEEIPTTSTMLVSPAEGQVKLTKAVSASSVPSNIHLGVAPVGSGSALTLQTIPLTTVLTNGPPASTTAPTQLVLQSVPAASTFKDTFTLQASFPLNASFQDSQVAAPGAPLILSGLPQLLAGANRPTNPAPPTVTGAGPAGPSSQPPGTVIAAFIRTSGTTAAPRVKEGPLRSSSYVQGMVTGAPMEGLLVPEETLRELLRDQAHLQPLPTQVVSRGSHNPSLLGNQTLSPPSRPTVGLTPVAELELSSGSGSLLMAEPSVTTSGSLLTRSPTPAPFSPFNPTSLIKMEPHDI
sequence,measurement,setting,value
CTCGAG,binding signal,FEV,"1.2 fold enrichment (6-mer frequency, TF over GST control)"
same,binding signal,ETV5,"1.26 fold enrichment (6-mer frequency, TF over GST control)"
same,binding signal,HSF1,"2 fold enrichment (6-mer frequency, TF over GST control)"
same,binding signal,SPIC,"1.44 fold enrichment (6-mer frequency, TF over GST control)"
same,binding signal,ELF4,"1.34 fold enrichment (6-mer frequency, TF over GST control)"
same,binding signal,ELK4,"1.31 fold enrichment (6-mer frequency, TF over GST control)"
same,binding signal,ETV2,"1.64 fold enrichment (6-mer frequency, TF over GST control)"
same,binding signal,ELF3,"1.3 fold enrichment (6-mer frequency, TF over GST control)"
same,binding signal,CRX,"1.26 fold enrichment (6-mer frequency, TF over GST control)"
same,binding signal,ETV1,"1.2 fold enrichment (6-mer frequency, TF over GST control)"
same,binding signal,ERF,"1.29 fold enrichment (6-mer frequency, TF over GST control)"
same,binding signal,ETV3L,"1.25 fold enrichment (6-mer frequency, TF over GST control)"
same,binding signal,ETS2,"1.17 fold enrichment (6-mer frequency, TF over GST control)"
same,binding signal,SPDEF,"1.16 fold enrichment (6-mer frequency, TF over GST control)"
same,binding signal,ETV7,"1.36 fold enrichment (6-mer frequency, TF over GST control)"
same,binding signal,ELF5,"1.16 fold enrichment (6-mer frequency, TF over GST control)"
same,binding signal,ETV3,"1.16 fold enrichment (6-mer frequency, TF over GST control)"
same,binding signal,ETV6,"1.32 fold enrichment (6-mer frequency, TF over GST control)"
